A word on the inhibition: it is the relative decrease from the control value, in per cent.

In all, about 330,000 compounds went through this assay and about 4,100 (1.2%) were called active. Cut-off read from the data, not from the text of the source: active = inhibition above about 50%; inactive = the rest. Shown is part of a subset that was picked to be rich in actives.

Sentrin-specific protease 8 (Homo sapiens), sequence (Q96LD8 whole entry, looked up): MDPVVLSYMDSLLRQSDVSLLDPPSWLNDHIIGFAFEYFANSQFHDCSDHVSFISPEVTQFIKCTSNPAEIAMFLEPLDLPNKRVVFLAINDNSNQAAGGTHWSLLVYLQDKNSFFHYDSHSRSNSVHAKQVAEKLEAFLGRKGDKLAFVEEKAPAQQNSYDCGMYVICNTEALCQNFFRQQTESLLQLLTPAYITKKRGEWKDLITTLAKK

This test has as its target Sentrin-specific protease 8 (Homo sapiens) (UniProt Q96LD8). Description: SENP8 protease inhibitors, primary screen, biochemical, luminescence (AID 2540). As to conditions: purified SENP8, Z-RLRGG-aminoluciferin cleavage, at 10 µM, hits give high values.
As for `CC(=O)N1CCN(C(=O)c2cccc(S(=O)(=O)Nc3ccc(C)cc3)c2)CC1`, the inhibition is -6.08% (inactive).

Consider `COc1ccc(C(=O)Nc2ccc(F)cc2F)cc1`, for which the inhibition is 65.2% (active).

Consider `CCC(C)NC(=O)/C=C/c1ccc(S(=O)(=O)NCc2ccco2)cc1` (stereo not given), for which the inhibition was -7.51% (inactive).

As for `COc1cc(NC(=O)c2ccc3c(c2)OCO3)ccc1NC(=O)c1cccs1`, the inhibition was -17.4% (inactive).

With `C=CCN(c1ccc(C(=O)Nc2cc(C)cc(C)c2)cc1)S(C)(=O)=O`, the inhibition is 3.93% (inactive).

As to `CC1(C)C2CC=C(/C=N/NC(=O)c3ccc(Cl)cc3)C1C2` (stereo not given), the inhibition is -0.62% (inactive).

On to `Cc1ccc(/C=N/NC(=S)Nc2cccc(S(=O)(=O)N(C)C)c2)o1`, for which the inhibition was 1.79% (inactive).

In the case of `Cc1c(CCO)c(=O)[nH]n1C(=O)c1c(F)cccc1F`, the inhibition was 13.4% (inactive).

With `Cc1cc(NC(=O)c2ccc(F)cc2)ccc1NC(=O)c1ccco1`, the inhibition was 55.5% (active).

As for `O=C1c2ccccc2C(=O)N1Cc1cc(-c2ccccc2Cl)no1`, the inhibition was 2.3% (inactive).

In the case of `CNS(=O)(=O)c1cccc(C(=O)OCC(=O)N2c3ccccc3NC(=O)C2(C)C)c1`, the inhibition is -16.6% (inactive).

Consider `C[C@@H]1CC[C@]2(O[C@@H](CCO)C[C@H](O)[C@H]2O)O1`, for which the inhibition is 1.7% (inactive).

As to `Cn1c(CCN2CCCCCC2)nc2cc(NC(=O)Nc3ccccc3)ccc21`, the inhibition is 1.11% (inactive).

Regarding `Cc1ccc(Nc2cc(C)nc3c(C)ccc([N+](=O)[O-])c23)cc1`, the inhibition was -13.4% (inactive).

As for `CCCc1cc(=O)[nH]c(SCc2ccc(C#N)cc2)n1`, the inhibition is 0.541% (inactive).

With `COc1ccccc1CNC(=O)[C@@H]1CCCN1C(=O)[C@@H]1Cc2ccccc2CN1C(=O)OC(C)(C)C`, the inhibition was -1.1% (inactive).

In the case of `O=C(O)c1ccc(N/N=C/c2ccc3ncccc3c2)cc1`, the inhibition is 97.1% (active).

Turning to `O=C(Nc1ccc(N2CCCC2=O)cc1)c1cncc(Br)c1`, the inhibition is -0.181% (inactive).

As to `COc1ccc(C(=O)Nc2ccccc2C(=O)N/N=C/c2ccc(O)c(OC)c2)cc1`, the inhibition was 96.1% (active).

On to `Cn1ncc(Br)c1C(=O)NCc1cccs1`, for which the inhibition was -2.84% (inactive).

Take `O=C(Nc1ccc2oc(-c3ccc4ccccc4c3)nc2c1)c1cccs1`: the inhibition is 5.01% (inactive).

Consider `O=C(COC(=O)c1cnc(Cl)c(Cl)c1)NCc1ccco1`, for which the inhibition is -1.98% (inactive).

Regarding `CNC(=O)c1sc(NCc2ccccc2OC)nc1C`, the inhibition is 0.124% (inactive).

In the case of `COc1ccc(F)cc1C(=O)C1CCCN(C(=O)CCc2ccccn2)C1` (stereo not given), the inhibition is 29.7% (inactive).

Regarding `COc1cccc(C(=O)NNC(=O)c2cccc(F)c2)c1`, the inhibition was -1.03% (inactive).

Turning to `O=C(CSc1nccc(=O)[nH]1)Nc1ccc(N2CCOCC2)c(Cl)c1`, the inhibition was 2.95% (inactive).

`CCN(CC)S(=O)(=O)c1ccc(-c2cn3ccc(C)cc3n2)cc1`: the inhibition is -1.4% (inactive).

For `O=C(Nc1ccc(Cl)cn1)c1cnn2cccnc12`, the inhibition is -0.161% (inactive).

Consider `CCN1C(=O)c2cccc3c(S(=O)(=O)Nc4ccccc4O)ccc1c23`, for which the inhibition was 6.13% (inactive).

For `CCN1CCCC1CNC(=O)Cn1cnc2ccc(S(=O)(=O)N3CCC(C)CC3)cc2c1=O` (stereo not given), the inhibition was 3.55% (inactive).

For `COc1cc(/C=N/N=C(\N)c2nonc2N)cc(OC)c1OC`, the inhibition was -1.1% (inactive).

As for `COCCN(C(=O)CSCc1ccc(C)cc1)c1c(N)n(CC(C)C)c(=O)[nH]c1=O`, the inhibition is -1.3% (inactive).

In the case of `CN(CC(=O)NCc1cccnc1)S(=O)(=O)c1cc(Cl)ccc1Cl`, the inhibition is 3.65% (inactive).

For `Nc1nc(NCC(=O)O)nc(N2CCCCCC2)c1[N+](=O)[O-]`, the inhibition is -1.61% (inactive).

Turning to `COc1ccc(NC(=O)CNc2cc(S(=O)(=O)N3CCOCC3)ccc2N2CCOCC2)c(OC)c1`, the inhibition is 7.93% (inactive).

On to `CC[N+](C)(CC)CCC[n+]1c(-c2ccccc2)c2cc(N)ccc2c2ccc(N)cc21`, for which the inhibition was 96.5% (active).

Regarding `CC(C)Cn1c(N)c(C(=O)NCc2cccs2)c2nc3ccccc3nc21`, the inhibition was 90% (active).

For `O=C(CSc1cccc[n+]1[O-])NCCCc1ccccc1`, the inhibition is 3.26% (inactive).

As for `Cc1[nH]n(C)c(=O)c1N=Nc1ccc(S(C)(=O)=O)cc1`, the inhibition is -4.34% (inactive).

As to `COc1ccc(C2/C=C\CN(S(=O)(=O)c3cccs3)CC(=O)N2Cc2ccc(F)cc2)cc1` (stereo not given), the inhibition was -0.424% (inactive).

For `O=C(Nc1ccc(O)cc1)c1ccc(NC(=O)c2ccco2)cc1`, the inhibition was -13.6% (inactive).

For the compound `C/C(=N\OCC(=O)Nc1ccc(Br)cc1)c1cccs1`, the inhibition is -8.52% (inactive).

For `COc1ccc(-c2nc(-c3ccccc3)no2)c(OC)c1`, the inhibition is 98% (active).

On to `Cc1cc(Nc2cc(N3CCN(C)CC3)nc(Sc3ccc(NC(=O)C4CC4)cc3)n2)n[nH]1`, for which the inhibition was -3.96% (inactive).

`COc1ccccc1NC(=O)CCC(=O)OC(C)C(=O)c1ccccc1` (stereo not given): the inhibition is -4.92% (inactive).

Turning to `COc1ccc(C)cc1N(C)C(=O)c1coc(=O)c2ccccc12`, the inhibition is -8.47% (inactive).

Turning to `O=C(Nc1ccccc1F)c1ccc2c(c1)OCO2`, the inhibition was 65.2% (active).

Regarding `O=C(c1ccc(CSc2ccccc2)cc1)N1CCCCCC1`, the inhibition is 64.4% (active).

Turning to `Cc1ccc(NC(=O)CN(C)C(=O)c2ccc(Cl)c(S(=O)(=O)NCc3ccco3)c2)cc1`, the inhibition was -1.14% (inactive).

In the case of `CC(=O)N1CC(C)c2scc(C)[n+]2-c2ccccc21` (stereo not given), the inhibition was 0.506% (inactive).

As to `NC(=O)c1ccc(Nc2ccc3nonc3c2[N+](=O)[O-])cc1`, the inhibition is 2.67% (inactive).

With `O=C(NCCOc1cccnc1)c1ccc(OC2CCN(Cc3ccccn3)CC2)cc1`, the inhibition is -5.27% (inactive).

Regarding `Cc1ccc2cc(/C=N/Nc3ccc(C(=O)O)cc3)c(Cl)nc2c1`, the inhibition is -3.31% (inactive).

Regarding `O=C(Nc1nc2ccccc2s1)c1ccc2c(c1)OCO2`, the inhibition was 94.1% (active).

For the compound `Cc1ccccc1Nc1nc(N)nc(COC(=O)CCC(=O)c2ccc(F)cc2)n1`, the inhibition is -5.5% (inactive).

Regarding `Cc1ccccc1N/N=C/c1ccc(N2CCOCC2)cc1`, the inhibition was -7.47% (inactive).

For `CC(C)[C@H](NC(=O)N1c2ccccc2NC(=O)[C@@H]1C(C)C)C(=O)N[C@H](C(=O)O)c1ccccc1`, the inhibition is -11.1% (inactive).

As to `O=C(O)c1cccc(N=NN2CCCCCC2)c1`, the inhibition was 88.8% (active).

As to `O=C(Nc1ccc(N2CCOCC2)cc1)c1cccc(S(=O)(=O)N2CCOCC2)c1`, the inhibition is -6.21% (inactive).

For the compound `O=C(Nc1ccn(Cc2ccccc2)n1)c1n[nH]c([N+](=O)[O-])c1Cl`, the inhibition was 97.2% (active).

Take `O=C(Nc1ccc2c(c1)CCC2)c1ccc(Br)s1`: the inhibition is 61.5% (active).

With `CN(C)c1nnnn1-c1ccc(Cl)cc1`, the inhibition is 2.64% (inactive).

Take `CCOc1ccc(S(=O)(=O)N/N=C(\C)c2ccc(Cl)c(Cl)c2Cl)cc1`: the inhibition is 1.79% (inactive).

For the compound `O=C(Nc1c2c(nn1-c1ccccc1)CS(=O)(=O)C2)C1CCCC1`, the inhibition is -3.98% (inactive).

Regarding `COc1ccccc1N1CC(O)=C(c2nc3ccccc3s2)C1=N`, the inhibition is -8.72% (inactive).

In the case of `COc1ccc(S(=O)(=O)Nc2ccc(F)cc2)c(C)c1C`, the inhibition was 3.56% (inactive).

Take `Cc1ccc(NC(=O)CSc2nnc(CNC(=O)c3ccccc3F)o2)cc1`: the inhibition is 0.136% (inactive).

As to `CCC(C(=O)Nc1ncccn1)(C(F)(F)F)C(F)(F)F`, the inhibition is 2.16% (inactive).

For the compound `Cc1cn(C)c(=O)n(C)c1=O`, the inhibition was -18.1% (inactive).

`O=C(CN(c1ccccc1)S(=O)(=O)c1ccc(Cl)cc1)Nc1ccccc1C(=O)N1CCCC1`: the inhibition is 2.45% (inactive).

Turning to `O=S1(=O)CC/C(=N\Nc2ccc(F)cc2)c2ccsc21`, the inhibition was -11.5% (inactive).

In the case of `COC(C/C=C/C(=O)[C@@H](C)OCc1ccccc1)OC`, the inhibition is -1.1% (inactive).

Turning to `COc1ccc(-c2ccc(OC(=O)NC3CCS(=O)(=O)C3)cc2)cc1` (stereo not given), the inhibition was -13.5% (inactive).

As for `COc1ccccc1C1=CC(=O)C[C@H](c2ccc(F)cc2)C1`, the inhibition is -4.36% (inactive).

Take `COc1ccc(C(=O)/C=C/Nc2ccccn2)cc1`: the inhibition was 95.5% (active).

Turning to `CC(=O)Nc1ccc(/C=C/C(=O)c2ccccc2)cc1`, the inhibition is -16.7% (inactive).

As to `CS(=O)(=O)Nc1cccc(-c2cn3ccccc3n2)c1`, the inhibition was -1.75% (inactive).

As for `CCN1CCN(c2ccc(S(=O)(=O)N3CCCCC3)cc2NC(=O)c2cccc(NC(C)=O)c2)CC1`, the inhibition was -4.93% (inactive).

For the compound `O=C(Nc1ccccc1C(F)(F)F)N1CCCC1c1cccnc1` (stereo not given), the inhibition is 1.35% (inactive).

In the case of `CCOC(=O)C1CCCCN1Cc1ccc(OC)c(OC)c1OC` (stereo not given), the inhibition was -0.162% (inactive).

As to `CN(CC(=O)NC1CCCC1)S(=O)(=O)c1cnc[nH]1`, the inhibition is -8.57% (inactive).

Regarding `COc1ccccc1CCNC(=O)C1CCN(C(=O)/C=C/c2ccccc2)CC1`, the inhibition was -12.7% (inactive).

As to `O=C(Nc1ccccc1C(=O)N1CCOCC1)c1ccc(CSc2ccccc2)cc1`, the inhibition was -3.32% (inactive).

Turning to `CCCCCc1ccc(-c2ccc(C(=O)O)cc2)nc1`, the inhibition was 92.4% (active).

Take `Cc1cnc(NC(=O)C2CCCC2)s1`: the inhibition was -0.598% (inactive).

As to `Cc1ccsc1C(=O)NC1CCCCC1C` (stereo not given), the inhibition is -2.42% (inactive).

Regarding `CC(C)CN(C(=O)CSc1nncn1C)C1CCS(=O)(=O)C1` (stereo not given), the inhibition is -3.63% (inactive).

For `COc1cc(SC)ccc1C(=O)Nc1nc(C)cs1`, the inhibition is 97.6% (active).

With `Cc1nn(C)cc1N1C(=O)c2cccc3c(N)ccc(c23)C1=O`, the inhibition is 0.391% (inactive).

As for `CCc1cc(C(=O)Nc2nnc(C3CC3)s2)sc1C`, the inhibition is 2.73% (inactive).

As for `COc1ccc(C(=O)Nc2ccc(C3(C#N)CCCC3)cc2)cc1OC`, the inhibition is 92.8% (active).

With `O=C(c1ccccc1)C(Cn1cncn1)C(Sc1ccccc1)c1ccccc1` (stereo not given), the inhibition is -0.476% (inactive).

As to `O=C(Nc1ccc(F)cc1)c1cc2c(s1)CCCC2`, the inhibition is 90.8% (active).

`CCCCCN(C(=O)CCC(=O)OCCOc1ccc(OC)cc1)c1c(N)n(CCCC)c(=O)[nH]c1=O`: the inhibition was 6.98% (inactive).

For the compound `O=C(/C=C/c1ccc2c(c1)OCCO2)c1ccc(O)cc1`, the inhibition was 76.9% (active).

Values taken from PubChem BioAssay AID2540 (Sanford-Burnham Center for Chemical Genomics, 2010).
